Data reported in the supplement of paper PMC10941209.
Values without a mark were called inactive.

System: Toxoplasma gondii RH 2F1 tachyzoites (intracellular in HFF)
Test: parasite survival relative to DMSO control; higher = less antiparasitic activity, active = 20 or less
Conditions: 1 µM; 72 h
Method in brief: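 Parasite survival was taken as the CPRG signal relative to DMSO-treated infected wells, given as a percentage. To obtain it, HFF cells (5 × 10^3 cells/well, 96-well plates) were infected for 3 h in D2 medium with 5 × 10^3 β-galactosidase-expressing Toxoplasma gondii RH-2F1 tachyzoites, then exposed to compound at 1 μM for 72 h at 37°C in 5% CO2. Absorbance at 570 nm was measured 30 min after CPRG was added to lysed cells, and 2 or more biological replicates were run.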

SMILES | parasite survival
Cc1nc(-c2ccc(C3N(C)c4ccc(F)cc4C(=O)N3c3ccccc3)s2)cs1 (centres undefined) | 59.2%
CCCC(=O)OCCc1ccccc1 | 57%
CCOc1ccc(/C=N/NC(=O)C2CC2c2ccc(C(C)(C)C)cc2)cc1OCC (centres undefined) | 51.6%
CCCC1(C2CC2)c2cc(Cl)ccc2NC(=O)N1C (centres undefined) | 70.4%
O=C1[C@H](CC[C@H](O)c2ccc(F)cc2)[C@@H](c2ccc(O)cc2)N1c1ccc(F)cc1 | 91.5%
Nc1nc(=O)c(Br)c(-c2ccccc2)[nH]1 | 75.4%
CCOCc1nc2c(N)nc3ccccc3c2n1CC(C)(C)O | 55.5%
CCn1cc(C(=O)O)c(=O)c2cc(F)c(N3CCNC(C)C3)c(F)c21 (centres undefined) | 76%
COc1ccc(COc2cc3oc(=O)c4cc(C(C)O)ccc4c3cc2OC)cc1 (centres undefined) | 57%
O=C(Cc1ccccc1F)Nc1nc2ccccc2[nH]1 | 38.1%
Nc1ccc(-c2nc3cc(C(F)(F)F)ccc3n2C23CC4CC(CC(C4)C2)C3)cc1 | 53%
CCCCSc1nc(N)c2[nH]c(=O)c(=O)n(Cc3ccccc3)c2n1 | 26.1%
N[C@@H]1CN(c2c(F)cc3c(=O)c(C(=O)O)cn([C@@H]4C[C@@H]4F)c3c2Cl)CC12CC2 | 51.8%
C[C@@H]1O[C@@H]1P(=O)(O)O | 46.3%
CC(C)(C)c1ccc(C(=O)NC(=O)N2CCCc3ccccc32)cc1 | 49.9%
CC(C)Nc1nc2cc(Cl)c(Cl)cc2n1[C@H]1O[C@@H](CO)[C@H](O)[C@@H]1O | 72%
CC(=O)N1CCN(c2ccc(OCC3COC(Cn4ccnc4)(c4ccc(Cl)cc4Cl)O3)cc2)CC1 (centres undefined) | 58.4%
O=C(NCc1ccc(F)cc1)c1c(O)c2ncccc2[nH]c1=O | 75.5%
COc1ccc(CNC(=O)C(NS(=O)(=O)c2ccc3nc(C)sc3c2)C(C)C)cc1 (centres undefined) | 56.4%
NC(=O)C(c1ccccc1)(c1ccccc1)[C@H]1CCCN(CCc2ccc3c(c2)CCO3)C1 | 67%

SMILES | parasite survival
NC[C@H]1O[C@H](O[C@H]2[C@H](O)[C@@H](O[C@H]3O[C@H](CO)[C@@H](O)[C@H](N)[C@H]3O)[C@H](N)C[C@@H]2N)[C@H](N)C[C@@H]1O | 48.9%
OB1OCc2cc(Cl)ccc21 | 57.2%
COc1ccccc1NC(=O)c1ccccc1Sc1ccc([N+](=O)[O-])cc1 | 52%
Cc1nc(N(C)C(=O)Cc2ccc(-c3ccccn3)cc2)sc1S(N)(=O)=O | 72.8%
O=C(c1cc(O)nc2ccccc12)N1CCN(c2ccccc2)CC1 | 77.5%
Nc1nc2c(ncn2/C=C2/CC2(CO)CO)c(=O)[nH]1 | 84.8%
O=C(/C=C/n1cnc(-c2cc(C(F)(F)F)cc(C(F)(F)F)c2)n1)NNc1cnccn1 | 20.8%
O=C(O)C[C@H]1CC[C@H](c2ccc(-c3ccc(Nc4ccc(C(F)(F)F)nc4)cn3)cc2)CC1 | 42.6%
COC1CC2CCC(C)C(O)(O2)C(=O)C(=O)N2CCCCC2C(=O)OC(C(C)CC2CCC(OCCO)C(OC)C2)CC(=O)C(C)/C=C(\C)C(O)C(OC)C(=O)C(C)CC(C)/C=C/C=C/C=C/1C (centres undefined) | 56.8%
C[C@H](Cn1cnc2c(N)ncnc21)OCP(=O)(O)O | 76.3%
Cc1ccn2c(C(=O)NCc3ccccc3)c(C)nc2c1 | 49.6%
CCc1nc(N)nc(N)c1C#CC(C)c1cc(OC)cc(-c2ccncc2)c1 (centres undefined) | 4.08% (active)
N=C(N)NCCCCC(=O)Nc1cc(C(F)(F)F)cc(NC(=O)c2cc(C(=O)Nc3cc(C(F)(F)F)cc(NC(=O)CCCCNC(=N)N)c3O[C@@H]3CCNC3)ncn2)c1O[C@@H]1CCNC1 | 58.7%
COc1ccc(NC(=O)CC2Sc3ncnn3C2=O)cc1 (centres undefined) | 22.1%
CC(=O)O[C@H]1C[C@@]2(C)[C@@H](C[C@@H](O)[C@H]3[C@@]4(C)CC[C@@H](O)[C@@H](C)[C@@H]4CC[C@@]32C)/C1=C(\CCC=C(C)C)C(=O)O | 48.4%
CCCCC(CC)CNC(=N)NC(=N)NCCCCCCNC(=N)NC(=N)NCC(CC)CCCC (centres undefined) | 3.8% (active)
CCN(CC)CCCC(C)Nc1ccnc2cc(Cl)ccc12 (centres undefined) | 70.6%
CN(C)CCCOc1ccc(-c2ccc3ncc4c(c3c2)n(C2CCOCC2)c(=O)n4C)cn1 | 50.5%
O=c1cc(NCCCN[C@@H]2CCOc3c(Br)cc(Br)cc32)[nH]c2ccsc12 | 30.7%
